Hits are enriched below; roughly 27% of the tested compounds scored in any of these assays.
CYP2C19 inh: blocks human cytochrome P450 2C19 | P33261 | CYP2C19 Supersomes, luciferin-H EGE luminescence, 30 min | inhibition, % at 5 µM | AID 778 | actives 21% (n = 96,000);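 active = CYP2C19 inhibition above a set limit at 5 µM in the primary screen, cut at about 50% in these data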;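 note: plate controls were negative control wells for no effect and 2.5 mM tranylcypromine positive control for full effect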
CYP2C9 inh: human CYP2C9 inhibition. P11712. CYP2C9 Supersomes, luciferin-H conversion, luminescence. inhibition, % at 5 µM. actives 20% (n = 96,000);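 active = blocking of liver enzyme CYP2C9 beyond about 50% at 5 µM, limit read from the data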
Target sequence (P11712 whole entry, looked up): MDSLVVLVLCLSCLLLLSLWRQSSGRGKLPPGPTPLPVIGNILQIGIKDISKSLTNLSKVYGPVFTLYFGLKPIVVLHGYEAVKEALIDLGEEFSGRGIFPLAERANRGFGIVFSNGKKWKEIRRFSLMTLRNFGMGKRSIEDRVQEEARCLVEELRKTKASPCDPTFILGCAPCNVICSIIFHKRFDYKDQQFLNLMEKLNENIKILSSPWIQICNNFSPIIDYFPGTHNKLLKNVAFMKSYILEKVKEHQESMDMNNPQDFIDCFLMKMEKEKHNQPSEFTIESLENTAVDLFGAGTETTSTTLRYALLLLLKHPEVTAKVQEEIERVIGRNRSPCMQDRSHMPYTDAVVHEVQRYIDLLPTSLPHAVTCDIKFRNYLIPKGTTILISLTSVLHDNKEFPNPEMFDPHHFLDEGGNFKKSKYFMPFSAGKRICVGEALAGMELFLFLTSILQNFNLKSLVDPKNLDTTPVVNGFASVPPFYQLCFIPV
CYP2C19 act: increases human CYP2C19 enzyme activity; AID 1025; recombinant CYP2C19, luciferin-H EGE luminescence; active compounds read high; 0 = fully inhibited enzyme, 1 = untreated enzyme; 96,000 tested, under 10 active; activation factor at 5 µM; P33261;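 active = activation factor of at least 2 at 5 µM in the primary screen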;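 note: 0 = wells with 2.5 mM tranylcypromine and 1 = vehicle-only wells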
CYP2C9 activ: activators of human CYP2C9 | P11712 | recombinant CYP2C9, luciferin-H conversion, luminescence; active compounds read high; factor 1 = untreated enzyme, 0 = blocked | activation factor at 5 µM | actives 1.4% (n = 96,000) | AID 1024;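 active = activation factor of 2 or more for CYP2C9 at a 5 µM dose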;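 note: 0 = sulfaphenazole-blocked wells and 1 = vehicle-only wells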
Cav32 inh: inhibitors of human Cav3.2 T-type calcium channel | O95180 | B-score at 10 µM | actives 4% (n = 100,000) | Cav3.2-expressing cells, Fluo-4 calcium fluorescence FDSS; active compounds read low;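 active = single-dose well whose peak fluorescence ratio is a statistical outlier from its plate by either plate-standardised score or position-corrected B-score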
The depositor's hits bear a star; x = not tested or not shown.

SMILES | CYP2C19 inh | CYP2C9 inh | CYP2C19 act | CYP2C9 activ | Cav32 inh
COc1ccc(C)cc1-n1c(SCC(=O)Nc2cc(C)on2)nc2sc(C)c(C)c2c1=O | 4 | 10 | 1 | 0.9 | -1.5
Cc1ccc(-c2nn(-c3ccccc3)cc2CN(Cc2ccccc2)C(=O)c2ccco2)o1 | 26 | 70* | 0.7 | 0.3 | -4*
CCOC(=O)Nc1ccc(OC)cc1S(=O)(=O)N1CCCCC1 | 63* | -8 | 0.4 | 1.1 | -0.02
CCN1CNC(=S)N(c2cc(C)ccc2C)C1 | -3 | -7 | 1 | 1.1 | -0.54
CCO[C@@H]1OC(C(=O)O)=C[C@H](c2ccc3c(c2)OCO3)[C@H]1CCCO | x | x | x | x | 0.21
O=C(CCCOc1ccccc1)Nc1nncs1 | 97* | 83* | 0 | 0.2 | -0.32
Cc1c(N=Cc2ccncc2)c(=O)n(-c2ccccc2)n1C | 66* | -13 | 0.3 | 1.1 | 0.15
COc1ccc(-n2c(Cc3cccn3C)nnc2SCC(=O)NCc2ccccc2Cl)cc1 | 4 | 26 | 1 | 0.7 | 0.27
CCOC(=O)C(C)(C)Sc1nc2c(cnn2-c2ccc(Cl)cc2)c(=O)[nH]1 | 46 | 76* | 0.5 | 0.2 | -0.67
c1ccc2[nH]c(CSc3nc4ccccc4o3)nc2c1 | 100* | 70* | 0 | 0.3 | -0.71
CC(=O)Nc1ccc(S(=O)(=O)NCc2ccc(C(=O)NCc3ccc4c(c3)OCO4)cc2)cc1 | x | x | x | x | 0.58
COc1ccccc1N(CC(=O)NCc1ccccc1)C(=O)CCC(=O)Nc1ccccn1 | x | x | x | x | 0.46
Nn1c(CSc2nc3ccccc3o2)nnc1CSc1nc2ccccc2o1 | 72* | 66* | 0.3 | 0.3 | -3.4
CN(Cc1ccccc1)C(=O)c1cccc(NC(=O)c2ccco2)c1 | 38 | -212 | 0.6 | 3.1* | x
O=C(C(c1ccccc1)N1CCOCC1)N1CCOCC1 (centres undefined) | -1 | 0 | 1 | 1 | -0.047
O=C(Nc1nccs1)c1cccc(S(=O)(=O)N2CCCCC2)c1 | 94* | 68* | 0.1 | 0.3 | -0.48
COc1cc(C(=O)Oc2ccccc2/C=N/NC(=O)c2ccc(C)cc2)cc(OC)c1OC | 33 | 59* | 0.7 | 0.4 | 0.57
Cc1cc(C)n(-c2ccc(C(=O)OCC(=O)c3c(N)n(C)c(=O)n(C)c3=O)cc2)n1 | 20 | 11 | 0.8 | 0.9 | 0.35
[O-]/[N+](=C\c1ccc(F)cc1)c1ccccc1 | 32 | -3 | 0.7 | 1 | 0.93
CCCC1(CCC)NC(=O)N(CC(=O)Nc2ccccc2OC)C1=O | 17 | 14 | 0.8 | 0.9 | 0.28
Cc1oc(-c2ccc(Cl)cc2)nc1CN1CCCC(C(=O)NCc2cccnc2)C1 (centres undefined) | 37 | 19 | 0.6 | 0.8 | 1.6
C=CCC(COCc1ccccc1)NS(=O)(=O)c1ccccc1Br (centres undefined) | x | x | x | x | -2.2
NC(=O)CN1CCOCCN(CC(N)=O)CCOCC1 | -6 | -1 | 1.1 | 1 | 0.83
CC(Oc1ccc(Cl)cc1)c1ccnn1S(=O)(=O)c1ccc(Cl)cc1 (centres undefined) | 30 | 82* | 0.7 | 0.2 | -2.1
C=CCn1c(SCC(=O)c2ccc(O)c(O)c2)nnc1-c1ccccc1OC | 75* | -41 | 0.3 | 1.4 | 2.1
SMILES | CYP2C19 inh | CYP2C9 inh | CYP2C19 act | CYP2C9 activ | Cav32 inh
O=C1CC(c2ccco2)CC2=C1C(c1ccccc1)n1nc(C(F)(F)F)nc1N2 (centres undefined) | 30 | 62* | 0.7 | 0.4 | x
CCOC(=O)N1CCN(C(=O)c2ccccc2Oc2ccccc2)CC1 | 42 | 94* | 0.6 | 0.1 | x
CC(=O)Nc1ccc(S(=O)(=O)N(CCO)Cc2ccccc2)cc1 | 56* | 71* | 0.4 | 0.3 | 0.25
COc1ccc(-n2c(C)nn(C)c2=O)cc1 | 3 | -3 | 1 | 1 | 0.17
COc1ccc2[nH]c3c(c2c1)CCn1c-3nc2ccccc2c1=O | 75* | 42 | 0.3 | 0.6 | x
COc1ccccc1N1CCN(C(=O)c2sc3nc(-c4ccc(F)cc4)cn3c2C)CC1 | 15 | 50* | 0.8 | 0.5 | x
Cc1oc(C)c2c(=O)ccc3c(c12)OC(N)=C(C#N)C3c1ccccc1 (centres undefined) | 39 | 48 | 0.6 | 0.5 | x
Cn1c(-c2ccc(C=O)s2)nc2ccccc21 | 16 | 11 | 0.8 | 0.9 | 2.2
